PMC5540273 (PLoS ONE, 2017)

Legend:
Conditions in all cases: concentration: 1 μM, replicates: in singlicate; n = 1
[1] = system: PDPK1
[2] = system: PFTAIRE2
[3] = system: T1, PFTK1
T1 construct: gene CDK14

[4] = system: PHKG1
[5] = system: PHKG2
[6] = system: PIK3C2B
[7] = system: PIK3C2G
[8] = system: PIK3CA
[9] = system: PIK3CB
[10] = system: PIK3CD
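Also: KINOMEscan kinase panel screen.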

SMILES	%Inh [1] [%]	%Inh [2] [%]	%Inh [3] [%]	%Inh [4] [%]	%Inh [5] [%]	%Inh [6] [%]	%Inh [7] [%]	%Inh [8] [%]	%Inh [9] [%]	%Inh [10] [%]
Cn1c(=O)c(F)c(Nc2ccc(I)cc2F)c2c(=O)n(OC[C@H](O)CO)cnc21	21	2	0	23	0	0	0	0	0	0
Fc1cccc(CSc2nnc(-c3ccc4c(c3)CCO4)o2)c1	0	10	0	1	0	1	17	10	14	0
CCCNC(=O)Nc1ccc(Oc2ncnc3ccn(C)c23)cc1	0	10	0	0	0	19	27	14	0	30
COc1ccc(-c2coc3ccc(-c4nnc(SCc5cccc(C#N)c5)o4)cc23)cc1	2	0	1	0	1	2	5	0	39	0
